The values that follow come from PubChem BioAssay (Tox21).

Assay [1] in a line: Nuclear factor erythroid 2-related factor 2/antioxidant responsive element (Nrf2/ARE) small molecule agonists: qHTS cell viability counter screen in human keratinocytes (AID 1919968; active means well fitted curve in the direction sought with a large enough effect in the repeat runs; an effect the other way counts as inactive or inconclusive; further: nearly all actives have a fitted effect of over 55% in size; further: potency means the concentration at half of the fitted maximal effect). Put shortly: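 Parallel cytotoxicity read: KeratinoSens HaCaT cells, compound treatment 23 h, viability by CellTiter-Fluor fluorescence 1 h post-reagent.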
Assay [2] can be described thus: Nuclear factor erythroid 2-related factor 2/antioxidant responsive element (Nrf2/ARE) small molecule agonists: luciferase reporter gene qHTS assay in human keratinocytes (AID 1919969). Further: nearly all actives have a fitted effect of over 35% in size. Further: potency means the concentration at half of the fitted maximal effect.
Assay [3] has as its target Gonadotropin-releasing hormone receptor (Homo sapiens) (UniProt P30968). The experiment in a line: Human gonadotropin-releasing hormone receptor (GnRHR) small molecule agonists, calcium flux assay in GnRHR-HEK293 cells (AID 1920063). Further: nearly all actives have a fitted effect of over 35% in size. Put shortly: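 Calcium flux, agonist mode, human GnRHR stably integrated in HEK293; dye 1 h at 37 C before compound; Ex/Em=480/540 kinetic read, 3 min; 15 concentrations, triplicate.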

Assay [4] addresses KiSS-1 receptor (Homo sapiens) (UniProt Q969F8). The experiment in a line: Human kisspeptin (KISS1R) small molecule agonists, calcium flux assay in KISS1R-HEK293 cells (AID 1920064; active means well fitted curve in the direction sought with a large enough effect in the repeat runs; an effect the other way counts as inactive or inconclusive). Put shortly:
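Triplicate 15-concentration series were applied to dye-loaded human KISS1R HEK293 cells, and agonist-evoked calcium fluorescence was captured for 3 min.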

Assay [5] in a line: G protein-coupled receptor (GPCR) small molecule agonists, calcium flux assay: HEK293 wild type cell line counter screen (AID 1920065). Put shortly:
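Non-specific calcium responders were flagged by adding DMSO-dissolved compounds to dye-loaded cells and reading 480/540 nm fluorescence each second for 3 min; ATP served as positive control.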

The nature of assay [6]: p53 small molecule agonists, cell-based qHTS assay with rat liver microsomes (AID 1963578). Put shortly: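 Agonist mode in p53RE-bla reporter cells, with compounds co-incubated 16 h at 37 C alongside 0.5 mg/mL rat liver microsomes and 0.5 mg/mL NADPH (final), followed by a 2 h LiveBLAzer detection step.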
The nature of assay [7]: p53 small molecule agonists, cell-based qHTS assay with human liver microsomes: qHTS cell viability counter screen (AID 1963579). Further: nearly all actives have a fitted effect of over 45% in size. Put shortly: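 Metabolically activated exposure: compounds, human liver microsomes and NADPH (0.5 mg/mL final apiece) were added to p53RE-bla cells seeded 5 h earlier, left 16 h at 37 C, and then assessed for viability by CellTiter-Glo luminescence.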

Assay [8] in a line: p53 small molecule agonists, cell-based qHTS assay with rat liver microsomes: qHTS cell viability counter screen (AID 1963580). Further: nearly all actives have a fitted effect of over 45% in size. The method in brief:
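Cytotoxicity counter screen: intracellular ATP read by CellTiter-Glo luminescence in the p53 reporter wells. HCT-116 p53RE-bla cells were treated for 16 h at 37 C alongside rat liver microsomes and NADPH, each 0.5 mg/mL final.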

A short description of assay [9]: p53 small molecule agonists, cell-based qHTS assay: qHTS cell viability counter screen (AID 1963581). Further: nearly all actives have a fitted effect of over 45% in size. Further: potency means the concentration at half of the fitted maximal effect. Put shortly:
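Multiplexed with the reporter read, a CellTiter-Glo step (30 min, room temperature) gauges ATP-based viability of HCT-116 p53RE-bla cells after 16 h compound incubation at 37 C.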

Assay [10] in a line: p53 small molecule agonists, cell-based qHTS assay (AID 1963582; active means well fitted activation curve with a large enough effect in the signal ratio in the repeat runs, not every such curve was filed as active; the % refers to the signal ratio). The method in brief:
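Beta-lactamase reporter cells (p53RE-bla) treated with compounds for 16 h at 37 C; FRET substrate, 2 h, room temperature; fluorescence intensity.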

Assay [11] concerns the target 5-hydroxytryptamine receptor 2A (Homo sapiens) (UniProt P28223). The experiment in a line: 5-hydroxytryptamine receptor 2A (HTR2A) small molecule antagonists, cell-based qHTS assay (AID 1963586). Further: nearly all actives have a fitted effect of over 45% in size. The method in brief:
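CHO cells stably expressing human HTR2A were plated for 18 h at 37 C, then loaded with calcium dye for 1 h. Compounds were preincubated 5 min at room temperature before DOI (4 nM solution) was added. Kinetic fluorescence was read for 3 min.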

Assay [12] has the same target. The experiment in a line: 5-hydroxytryptamine receptor 2A (HTR2A) small molecule agonists, cell-based qHTS assay (AID 1963587). Further: nearly all actives have a fitted effect of over 30% in size. Put shortly:
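Kinetic calcium-flux fluorescence (2 min, 1 sec intervals) after compound addition in agonist mode. HTR2A-CHO cells were cultured 18 h, then dye-loaded 1 h at 37 C.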

The target in assay [13] is Muscarinic acetylcholine receptor M1 (Homo sapiens) (UniProt P11229). Kind of assay: Cholinergic receptor muscarinic 1 (CHRM1) small molecule antagonists, cell-based qHTS assay (AID 1963588). Further: nearly all actives have a fitted effect of over 40% in size. Further: potency means the concentration at half of the fitted maximal effect. The method in brief:
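Compounds were tested at 15 concentrations in three independent runs. Dye-loaded CHRM1-CHO cells were exposed 5 min at room temperature before stimulation by acetylcholine added at 50nM. Intracellular calcium was read kinetically on FDSS for 3 min.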

Assay [14] shares this target. The experiment in a line: Cholinergic receptor muscarinic 1 (CHRM1) small molecule agonists, cell-based qHTS assay (AID 1963589). Further: nearly all actives have a fitted effect of over 35% in size. Put shortly: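 qHTS, 15-point titration, 3 independent runs: compounds pin-transferred onto dye-loaded CHRM1-CHO cells (human M1), calcium fluorescence followed every second to detect agonism.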
The nature of assay [15]: cAMP Responsive Elements (CRE) small molecule agonists, cell-based qHTS assay (AID 1963590). Put shortly:
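Quantitative HTS for CRE agonists: HEK 293T CRE-bla cells, overnight plating, 3 h compound incubation at 37 C/5% CO2, then 2 h room-temperature LiveBLAzer B/G FRET substrate loading.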

A short description of assay [16]: cAMP Responsive Elements (CRE) small molecule antagonists, cell-based qHTS assay (AID 1963591; active means well fitted inhibition curve with a large enough effect in the signal ratio in the repeat runs, not every such curve was filed as active; the % refers to the signal ratio). The method in brief: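 Fluorescence intensity from cleaved LiveBLAzer B/G substrate (2 h, room temperature) quantified CRE-bla activity in HEK 293T cells exposed 3 h to compound with 0.25 uM final NKH477.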
Assay [17] deals with Beta-2 adrenergic receptor (Homo sapiens) (UniProt P07550). The experiment in a line: Adrenergic beta2 receptor (ADRB2) small molecule antagonists, cell-based qHTS assay (AID 1963592). Further: nearly all actives have a fitted effect of over 50% in size. Further: potency means the concentration at half of the fitted maximal effect. Put shortly:
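Assay format: CHO-ADRB2 cells, 18-20hr seeding at 37C/5% CO2, then compound plus 1nM isoproterenol agonist mix for 0.5hr RT. Homogeneous time-resolved fluorescence cAMP detection after 1hr, expressed as 665/615 nm ratio.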

For assay [18] the target is unchanged. The experiment in a line: Adrenergic beta2 receptor (ADRB2) small molecule agonists, cell-based qHTS assay (AID 1963593).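 Further: CHO cells stably overexpressing human ADRB2.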 Put shortly:
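CHO cells stably over-expressing ADRB2 were plated overnight at 37C, then dosed with compounds plus a stimulation mix containing 100uM IBMX and 25uM Ro-20-1724 for 0.5hr at room temperature. cAMP was measured by HTRF competition, 1hr.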

Assay [19] addresses D(2) dopamine receptor (Homo sapiens) (UniProt P14416). The experiment in a line: Dopamine D2 receptor (DRD2) small molecule antagonists, cell-based qHTS assay (AID 1963595; active means well fitted inhibition curve with a large enough effect in the signal ratio in the repeat runs, with a control signal flat; the % refers to the signal ratio; further: potency means the concentration at half of the fitted maximal effect). The method in brief: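 Readout: HTRF cAMP, cAMP-d2 competing with cellular cAMP for anti-cAMP cryptate, read after 1 h. Cells: DRD2-HEK293. Conditions: 0.1 mM Ro20-1724, 12 nM quinpirole, 200 nM NKH477, 30 min RT.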

For assay [20] the target is unchanged. The experiment in a line: Dopamine D2 receptor (DRD2) small molecule agonists, cell-based qHTS assay (AID 1963594). Further: nearly all actives have a fitted effect of over 35% in size. The method in brief:
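cAMP accumulation in DRD2-HEK293 cells measured by HTRF after 1 h detection; compounds added 10 min before NKH477 (200nM […]) forskolin-analogue stimulation, 30 min at room temperature, with Ro20-1724 present at 0.1 mM final.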

Records with an inconclusive call do not appear. Activity calls are given as the source filed them. Unless noted, the call rests on the fitted dose curve.

Chain of Gonadotropin-releasing hormone receptor (Homo sapiens) (P30968 whole entry, looked up): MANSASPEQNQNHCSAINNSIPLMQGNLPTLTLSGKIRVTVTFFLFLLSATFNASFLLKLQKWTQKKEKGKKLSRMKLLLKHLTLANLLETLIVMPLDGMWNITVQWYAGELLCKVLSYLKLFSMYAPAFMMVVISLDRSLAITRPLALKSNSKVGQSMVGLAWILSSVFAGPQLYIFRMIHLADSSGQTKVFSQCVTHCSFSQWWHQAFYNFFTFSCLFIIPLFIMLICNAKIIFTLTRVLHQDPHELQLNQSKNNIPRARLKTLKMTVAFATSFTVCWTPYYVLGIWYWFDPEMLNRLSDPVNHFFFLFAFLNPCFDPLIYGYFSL
Chain of KiSS-1 receptor (Homo sapiens) (Q969F8 whole entry, looked up): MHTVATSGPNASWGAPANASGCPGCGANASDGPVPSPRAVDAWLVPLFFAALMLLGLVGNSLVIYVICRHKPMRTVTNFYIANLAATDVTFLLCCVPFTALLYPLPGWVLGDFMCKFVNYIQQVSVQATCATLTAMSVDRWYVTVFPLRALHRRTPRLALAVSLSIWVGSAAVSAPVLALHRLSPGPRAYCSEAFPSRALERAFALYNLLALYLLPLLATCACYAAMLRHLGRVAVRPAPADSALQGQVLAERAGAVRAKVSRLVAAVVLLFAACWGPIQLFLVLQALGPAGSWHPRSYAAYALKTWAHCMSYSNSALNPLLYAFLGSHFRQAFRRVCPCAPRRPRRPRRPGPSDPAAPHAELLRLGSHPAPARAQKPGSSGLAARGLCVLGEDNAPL
Chain of Muscarinic acetylcholine receptor M1 (Homo sapiens) (P11229 whole entry, looked up): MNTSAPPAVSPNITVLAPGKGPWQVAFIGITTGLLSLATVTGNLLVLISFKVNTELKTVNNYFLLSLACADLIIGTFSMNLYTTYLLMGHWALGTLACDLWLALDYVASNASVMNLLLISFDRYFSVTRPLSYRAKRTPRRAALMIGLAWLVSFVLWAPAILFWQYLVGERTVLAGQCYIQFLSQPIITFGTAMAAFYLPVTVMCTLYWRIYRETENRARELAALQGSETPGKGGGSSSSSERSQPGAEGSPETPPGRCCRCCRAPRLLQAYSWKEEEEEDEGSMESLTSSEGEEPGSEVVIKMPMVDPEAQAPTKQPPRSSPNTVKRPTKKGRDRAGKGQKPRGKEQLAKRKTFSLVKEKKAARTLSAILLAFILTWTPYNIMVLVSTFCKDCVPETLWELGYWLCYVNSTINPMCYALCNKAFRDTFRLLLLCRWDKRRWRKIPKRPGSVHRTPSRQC
Chain of Beta-2 adrenergic receptor (Homo sapiens) (P07550 whole entry, looked up): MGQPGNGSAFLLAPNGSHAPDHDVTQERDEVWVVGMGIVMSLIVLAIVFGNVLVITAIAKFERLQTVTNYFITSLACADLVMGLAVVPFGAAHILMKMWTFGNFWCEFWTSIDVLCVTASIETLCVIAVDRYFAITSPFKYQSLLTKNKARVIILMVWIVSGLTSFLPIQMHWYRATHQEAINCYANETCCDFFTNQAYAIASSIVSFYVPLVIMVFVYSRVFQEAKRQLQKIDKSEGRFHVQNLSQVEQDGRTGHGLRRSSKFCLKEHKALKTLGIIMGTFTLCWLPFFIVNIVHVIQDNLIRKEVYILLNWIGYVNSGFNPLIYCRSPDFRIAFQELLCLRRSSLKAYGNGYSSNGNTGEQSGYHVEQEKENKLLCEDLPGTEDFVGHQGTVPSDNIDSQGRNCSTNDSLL
Chain of D(2) dopamine receptor (Homo sapiens) (P14416 whole entry, looked up): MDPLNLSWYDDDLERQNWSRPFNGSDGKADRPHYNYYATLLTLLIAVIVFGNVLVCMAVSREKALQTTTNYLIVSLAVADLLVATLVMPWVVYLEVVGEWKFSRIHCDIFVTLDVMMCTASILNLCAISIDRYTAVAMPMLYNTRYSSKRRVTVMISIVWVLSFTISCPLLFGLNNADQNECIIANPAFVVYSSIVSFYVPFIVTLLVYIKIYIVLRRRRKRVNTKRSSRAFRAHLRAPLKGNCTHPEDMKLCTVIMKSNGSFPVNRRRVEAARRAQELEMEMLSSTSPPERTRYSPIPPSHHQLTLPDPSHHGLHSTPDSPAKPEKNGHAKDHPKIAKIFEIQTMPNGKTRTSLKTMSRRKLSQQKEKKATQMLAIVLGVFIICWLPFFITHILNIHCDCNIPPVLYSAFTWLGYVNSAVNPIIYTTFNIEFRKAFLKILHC
Chain of 5-hydroxytryptamine receptor 2A (Homo sapiens) (P28223 whole entry, looked up): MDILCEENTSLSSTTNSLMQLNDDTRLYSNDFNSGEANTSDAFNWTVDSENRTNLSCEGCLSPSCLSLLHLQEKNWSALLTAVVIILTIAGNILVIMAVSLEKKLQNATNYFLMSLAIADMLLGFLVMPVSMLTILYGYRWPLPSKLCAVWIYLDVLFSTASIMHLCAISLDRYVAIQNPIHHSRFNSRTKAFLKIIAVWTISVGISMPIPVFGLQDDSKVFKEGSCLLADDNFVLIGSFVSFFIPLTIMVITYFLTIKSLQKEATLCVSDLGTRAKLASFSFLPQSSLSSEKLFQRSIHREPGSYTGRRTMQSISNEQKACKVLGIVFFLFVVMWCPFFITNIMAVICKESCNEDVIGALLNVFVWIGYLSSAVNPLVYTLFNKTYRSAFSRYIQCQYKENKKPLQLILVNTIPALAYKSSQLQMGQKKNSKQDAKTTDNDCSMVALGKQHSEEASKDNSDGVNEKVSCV

Turning to `CC(=O)c1ccc[nH]1`, the Potency result in assay [1], in assay [2], in assay [3], in assay [4], in assay [5] and in assay [6] was “inactive” throughout. In addition, the Potency result in assay [7], in assay [8], in assay [9], in [10], in assay [11] and in [12] was “inactive” throughout. For the same compound, the Potency entry in [13], in assay [14], in assay [15], in assay [16], in assay [17] and in [18] was “inactive” throughout. Further, in [19], the Potency result is “inactive”.
In the case of `CNC(=S)NN`, the Potency in [1] is 12.2 µM (active); in assay [2], 6.11 µM (active). In addition, the Potency result in assay [3], in [4], in assay [5], in assay [6], in assay [9] and in assay [11] was “inactive” in each case. The Potency result in [12], in assay [13], in assay [14], in [15], in assay [17] and in assay [18] was “inactive” each time. In addition, the Potency entry in [20] and in assay [19] was “inactive” each time.
As for `Cc1cc(CCN2CCN(c3nsc4ccccc34)CC2)cc2c1NC(=O)CC2(C)C`, the Potency was 48.6 µM (active) in [1]; 45.8 µM (active) in assay [9]; 16.8 µM (active) in assay [13]; 34.4 µM (active) in [17]; 0.243 µM (active) in assay [19]. Further, the Potency result in assay [2], in [3], in assay [4], in assay [5], in [6] and in [11] was “inactive” in each case. Also, the Potency result in assay [12], in [14] and in assay [20] was “inactive” in each case.
As for `COC(=O)Nc1nc2ccc(C(=O)C3CC3)cc2[nH]1`, the Potency result in assay [1], in assay [3], in [4], in assay [5], in assay [6] and in assay [11] was “inactive” each time. Besides, the Potency entry in assay [12], in assay [13], in assay [14], in assay [15], in assay [16] and in assay [17] was “inactive” in each case. Further, the Potency result in assay [20] and in [19] was “inactive” throughout. Moreover, the Potency in assay [2] is 8.41 µM (active).
On to `O=C[C@@H](O)[C@H](O)[C@H](O)CO`, for which the Potency result in assay [1], in [2], in assay [3], in [4], in assay [5] and in assay [7] was “inactive” in each case. Besides, the Potency entry in assay [8], in assay [9], in assay [10], in assay [11], in assay [12] and in assay [13] was “inactive” throughout. The Potency result in assay [14], in assay [15], in assay [16], in assay [17], in [18] and in [20] was “inactive” each time. In addition, the Potency entry in [19] is “inactive”.
For `O=S(=O)(O)c1cc(I)c(O)c2ncccc12`, the Potency entry in assay [1], in assay [2], in [3], in [4], in assay [5] and in [7] was “inactive” each time. The Potency result in [8], in assay [9], in assay [11], in assay [12], in [13] and in assay [14] was “inactive” throughout. Further, the Potency result in assay [15], in assay [16], in assay [17], in assay [18] and in assay [19] was “inactive” in each case.
`CCC[Si](OC)(OC)OC`: the Potency entry in [1], in [2], in assay [3], in assay [4], in assay [5] and in assay [6] was “inactive” each time. Besides, the Potency entry in [7], in [8], in assay [9], in assay [10], in [11] and in [12] was “inactive” throughout. For the same compound, the Potency result in assay [13], in assay [14], in [15], in [16], in assay [17] and in [18] was “inactive” throughout. Moreover, in assay [19], the Potency entry was “inactive”.
